Test results published in the supplement of paper PMC6522484.
± gives the standard deviation of the averaged measurements.

Tests used:
[1] = test system: DLD1; test: cell viability (CellTiter-Glo) relative to plate median (fraction of plate median); higher = more viable cells; conditions: 5 µM; treatment time 24 h; reporter: 7TFP
How it was run: (§1)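 After seeding in 384-well plates, colorectal cancer cell lines carrying stable lentiviral TCF/Wnt firefly luciferase reporters (7TFP or TCF4/Wnt) were left 24 h. Library compounds were then added at a final 5 µM for 24 h. A Tecan F500 reader measured firefly luciferase or CellTiterGlo luminescence on parallel plates, with each well normalised to the plate median by webcellHTS2 (additive, no log transformation), and two independent replicates averaged.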

[2] = test system: HCT116; test: as above; conditions: 5 µM; treatment time 24 h; reporter: TCF4/Wnt
How it was run: as §1

[3] = test system: SW480; test: as above; conditions: 5 µM; treatment time 24 h; reporter: 7TFP
How it was run: as §1

[4] = test system: DLD1; test: TCF/Wnt firefly luciferase reporter signal relative to plate median (fraction of plate median); higher = higher Wnt reporter signal; conditions: 5 µM; treatment time 24 h; reporter: 7TFP
How it was run: as §1

[5] = test system: SW480; test: as above; conditions: 5 µM; treatment time 24 h; reporter: 7TFP
How it was run: as §1

SMILES | cell viability [1] | cell viability [2] | cell viability [3] | TCF/Wnt firefly luciferase reporter signal [4] | TCF/Wnt firefly luciferase reporter signal [5]
c1ccc([C@H]2CN3CCSC3=N2)cc1 | 1.01 | 0.943 ± 0.11 | 1.02 ± 0.048 | 0.943 ± 0.043 | 0.947 ± 0.066
C[C@H]1[C@H](C)CC[C@]2(CO)CC[C@]3(C)C(=CC[C@@H]4[C@@]5(C)CC[C@H](O)C(C)(C)[C@@H]5CC[C@]43C)[C@H]12 | 1 ± 0.042 | 1.02 ± 0.12 | 1 ± 0.05 | 0.871 ± 0.16 | 0.915 ± 0.048
CCCCCCCCCCCCCCC(C(=O)O)C(O)(CC(=O)OC)C(=O)O (stereo not given) | 0.955 ± 0.05 | 0.878 ± 0.017 | 0.9505 ± 0.0064 | 0.979 ± 0.086 | 0.947 ± 0.028
COc1cc(O)c(C(C)=O)c(OC)c1 | 1.12 ± 0.11 | 1.03 ± 0.059 | 1.055 ± 0.0071 | 0.978 ± 0.19 | 0.983 ± 0.11
CC1(C)C(=O)C=C[C@]2(C)[C@H]3CC[C@@]4(C)[C@H](c5ccoc5)OC(=O)[C@H]5O[C@]54[C@]3(C)C(=O)C[C@@H]12 | 1.02 | 0.974 ± 0.023 | 0.97 ± 0.033 | 0.871 ± 0.093 | 0.978 ± 0.025
CC(=O)OC(C)(C)[C@@H]1Cc2cc3ccc(=O)oc3cc2O1 | 1.06 ± 0.014 | 1.1 ± 0.014 | 1.03 ± 0.062 | 0.896 ± 0.039 | 0.944 ± 0.077
CC1(C)OC(=O)NC1=O | 0.893 ± 0.18 | 0.9705 ± 0.0064 | 0.965 ± 0.092 | 1.08 ± 0.11 | 0.932 ± 0.14
O=C(O)C1CC([C@@H]2CCCCN2)CN2CCCCC12 (stereo not given in full) | 1.03 ± 0.11 | 1.03 ± 0.17 | 0.981 ± 0.015 | 1.07 ± 0.064 | 1 ± 0.064
C=C1C[C@]23C[C@@]1(O)CC[C@H]2[C@@]12C=C[C@H](O)[C@@](C)(C(=O)O1)[C@H]2[C@@H]3C(=O)O | 1.03 ± 0.014 | 1.08 ± 0.05 | 1.02 ± 0.052 | 0.88 ± 0.0028 | 0.869 ± 0.14
OCc1ccccc1O | 1.11 ± 0.14 | 1.19 ± 0.035 | 1.14 ± 0.05 | 1.06 ± 0.12 | 0.866 ± 0.042
COc1cc(C(=O)N2CCOCC2)cc(OC)c1OC | 1.08 ± 0.11 | 1.03 ± 0.079 | 1.06 ± 0.028 | 1.04 ± 0.24 | 1.08 ± 0.035
CC(=O)OCC(CCn1cnc2cnc(N)nc21)COC(C)=O | 0.9935 ± 0.0021 | 0.97 ± 0.04 | 0.9805 ± 0.0092 | 0.984 ± 0.052 | 1.025 ± 0.0071
COc1ccc2cc3[n+](cc2c1OC)CCc1cc2c(cc1-3)OCO2 | 1.04 ± 0.021 | 0.984 ± 0.011 | 1.02 ± 0.091 | 1.1 ± 0.085 | 0.954 ± 0.053
c1ccc2[nH]c(-c3cscn3)nc2c1 | 1.02 ± 0.021 | 1.17 ± 0.035 | 1.02 | 1.32 ± 0.16 | 1.18 ± 0.028
O=C(/C=C/c1ccccc1)c1ccc(O)cc1 | 0.834 ± 0.11 | 0.906 ± 0.047 | 0.898 ± 0.013 | 0.88 ± 0.1 | 0.976 ± 0.2
CC(C)=CCc1c2c(c3occ(-c4ccc(O)cc4)c(=O)c3c1O)C=CC(C)(C)O2 | 0.955 ± 0.093 | 0.98 ± 0.028 | 0.99 ± 0.015 | 1.1 ± 0.099 | 0.914 ± 0.099
O=C(O)c1cc(O)c(=O)c2c(O)c(O)ccc2c1 | 1.02 ± 0.028 | 1.04 ± 0.12 | 1.01 ± 0.035 | 1.05 ± 0.035 | 1.02 ± 0.021
Oc1cccc2nc3c(O)cccc3nc12 [1,6-Phenazinediol] | 1.12 ± 0.014 | 0.992 ± 0.069 | 1.01 | 1.12 ± 0.042 | 1.12 ± 0.12
COc1cc2cc3c4cc(OC)c(OC)cc4cc[n+]3c(C)c2cc1OC | 1 ± 0.067 | 0.959 ± 0.013 | 0.9305 ± 0.00071 | 1.05 ± 0.16 | 1.01 ± 0.097
CC[C@H](c1ccc(O)cc1)[C@@H](CC)c1ccc(O)cc1 | 1.05 ± 0.028 | 1.12 ± 0.078 | 1.04 ± 0.057 | 1.125 ± 0.0071 | 1.09 ± 0.092
CC[C@H](/C=C/[C@@H](C)[C@H]1CC[C@H]2[C@@H]3CCC4=CC(=O)CC[C@]4(C)[C@H]3CC[C@]12C)C(C)C | 0.999 ± 0.087 | 0.976 ± 0.18 | 1.02 ± 0.041 | 1.05 | 1.06 ± 0.028
Clc1ccc(COC(Cn2ccnc2)c2ccc(Cl)cc2Cl)cc1 (stereo not given) | 0.944 ± 0.11 | 0.972 ± 0.0085 | 0.99 ± 0.029 | 0.936 ± 0.13 | 1.03 ± 0.074
COc1ccc(OC)c(C(O)CNC(=O)CN)c1 (stereo not given) | 0.944 ± 0.067 | 0.912 ± 0.064 | 1.03 ± 0.035 | 1.06 ± 0.2 | 1.16 ± 0.092
CC(=O)Oc1ccccc1C(=O)O | 1.01 ± 0.035 | 1.02 ± 0.031 | 1.025 ± 0.0071 | 1.05 ± 0.014 | 0.97 ± 0.14
O=C(O)c1cc(=O)c2cccc(O)c2[nH]1 | 0.932 ± 0.077 | 1.07 ± 0.1 | 0.946 ± 0.016 | 1.19 ± 0.014 | 1.15 ± 0.021
O=C(O)C1=CCCNC1 | 1.01 ± 0.061 | 1.01 ± 0.037 | 1 ± 0.013 | 1.13 ± 0.028 | 1.04 ± 0.16
COc1cc(-c2coc3cc(O[C@@H]4O[C@H](CO)[C@@H](O)[C@H](O)[C@H]4O)c(OC)c(O)c3c2=O)cc(O)c1OC | 1.1 ± 0.057 | 1.12 ± 0.078 | 1.09 ± 0.014 | 1.01 ± 0.15 | 0.885 ± 0.023
Cc1cc(CC(=O)O)n(C)c1C(=O)c1ccc(Cl)cc1 | 1.07 ± 0.035 | 0.999 ± 0.03 | 1.05 | 1.12 ± 0.24 | 0.97 ± 0.13
CC[C@H]1C(=O)OC[C@@H]1Cc1cncn1C | 0.942 ± 0.097 | 0.948 ± 0.13 | 1.015 ± 0.0071 | 0.89 ± 0.15 | 0.959 ± 0.019
